Results from PubChem BioAssay (Tox21).
Values without a mark were called inactive. Records with an inconclusive call do not appear. Where a call stands in place of a potency, no number is given. The source made the active and inactive calls. Unless noted, the call rests on the fitted dose curve; in most records, active means well fitted curve in the direction sought with a large enough effect in the repeat runs; inconclusive means weak or mixed curves; inactive means no such curve, though single readings can be large; an effect the other way counts as inactive or inconclusive.

Columns and labels:
[1] = molecular target: Estrogen receptor beta (Homo sapiens) (UniProt Q92731); assay: qHTS assay to identify small molecule antagonists of the estrogen receptor beta (ER-beta) signaling pathway (AID 1259378; active means well fitted inhibition curve with a large enough effect in the signal ratio in the repeat runs, not every such curve was filed as active; the % refers to the signal ratio)
How it was run: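 ER-beta-UAS-bla HEK293T cells in 2% charcoal-stripped FBS medium treated with compound plus 1nM final 17-beta-estradiol for 16 hr at 37C. Beta-lactamase reporter read by FRET substrate fluorescence after 2 hours at room temperature.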

[2] = qHTS assay to identify small molecule agonists of the estrogen receptor beta (ER-beta) signaling pathway - cell viability counter screen (AID 1259380); further: nearly all actives have a fitted effect of over 30% in size; further: potency means the concentration at half of the fitted maximal effect
How it was run: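 Cells used were ER-beta-UAS-bla HEK293T in medium with 2% charcoal-stripped FBS. They were treated for 16 hr at 37C. Viability came from CellTiter-Glo luminescence.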

[3] = qHTS assay to identify small molecule antagonists of the estrogen receptor beta (ER-beta) signaling pathway - cell viability counter screen (AID 1259382); further: series mostly up to about 92 µM; nearly all actives have a fitted effect of over 55% in size
How it was run: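 Agonist-stimulated (1nM E2) ER-beta-UAS-bla HEK293T cells are incubated with library compounds for 16 hr at 37C. Cell viability is then assessed in the reporter-assay wells by adding CellTiter-Glo and reading luminescence after 30 min.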

[4] = qHTS assay to identify small molecule agonists or antagonists of the thyroid stimulating hormone receptor (TSHR) signaling pathway - wild type cell line counter screen (AID 1259384; calls by dose curve)
How it was run: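 Wild-type Hek293 cells, 800/well, 18 h at 37C, then compound with Ro20-1724 for 30 min RT. cAMP by HTRF (cAMP-d2/anti-cAMP cryptate), 1 h RT, fluorescence read. 15 concentrations, triplicates.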

[5] = molecular target: Thyrotropin receptor (Homo sapiens) (UniProt P16473); assay: qHTS assay to identify small molecule antagonists of the thyroid stimulating hormone receptor (TSHR) signaling pathway (AID 1259385; calls by dose curve; further: nearly all actives have a fitted effect of over 20% in size)
How it was run: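 TSHR-HEK293 cells (800/well) plated 18 h, then compounds with Ro20-1724 and TSH at 1.5 ng/mL final, 30 min at room temperature. cAMP quantified by HTRF (cAMP-d2/anti-cAMP-cryptate, 1 h); 15 concentrations in triplicate.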

[6] = qHTS assay to identify small molecule agonists of the estrogen receptor alpha (ER-alpha) signaling pathway in the presence of an antagonist - cell viability counter screen (AID 1259386);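 further: cells exposed to compounds for 22 h at 37 °C before the viability read; nearly all actives have a fitted effect of over 30% in size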; further: potency means the concentration at half of the fitted maximal effect; on activity change, negative = cytotoxicity: series mostly up to about 92 µM
How it was run: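 ICI-182,780 at 10.0nM final accompanies the compound titration (15 concentrations, 22hr, 37C) on VM7Luc4E2 cells. The CellTiter-Fluor fluorescence readout runs in the same wells as the luciferase assay.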

[7] = qHTS assay to identify small molecule agonists of the androgen receptor (AR) signaling pathway in the presence of an antagonist - cell viability counter screen (AID 1259379); further: nearly all actives have a fitted effect of over 25% in size; further: potency means the concentration at half of the fitted maximal effect;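 on activity change, negative = cytotoxicity: MDA-kb2 human breast cancer cells carrying an MMTV luciferase reporter; series mostly up to about 92 µM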
How it was run: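 A CellTiter-Fluor read-out measured viability of MDA-kb2 reporter cells (MMTV promoter with AR and GR response elements). Treatment: nilutamide 3.0uM final with compounds at 15 concentrations, 16 hr, 37C, 0% CO2.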

[8] = molecular target: Estrogen receptor (Homo sapiens) (UniProt P03372); assay: qHTS assay to identify small molecule agonists of the estrogen receptor alpha (ER-alpha) signaling pathway in the presence of an antagonist (AID 1259383; calls by dose curve; further: nearly all actives have a fitted effect of over 15% in size; further: potency means the concentration at half of the fitted maximal effect; on activation: top concentration of the series differs between compounds)
How it was run: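 Using VM7Luc4E2 cells seeded 24hr before treatment, antagonist ICI-182,780 (10.0nM final) was added, followed by compounds at 15 concentrations. Plates incubated 22hr; ONE-Glo luminescence quantified reporter activity.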

[9] = molecular target: Androgen receptor (Homo sapiens) (UniProt P10275); assay: qHTS assay to identify small molecule agonists of the androgen receptor (AR) signaling pathway in the presence of an antagonist (AID 1259381; calls by dose curve; further: nearly all actives have a fitted effect of over 15% in size)
How it was run: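 Using human MDA-kb2 cells with an MMTV promoter–luciferase construct (AR and GR response elements), agonist activity is scored under 3.0uM nilutamide (final) co-treatment; 16hr incubation, 37C, luminescence readout via ONE-Glo.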

Estrogen receptor beta (Homo sapiens), sequence (Q92731 whole entry, looked up): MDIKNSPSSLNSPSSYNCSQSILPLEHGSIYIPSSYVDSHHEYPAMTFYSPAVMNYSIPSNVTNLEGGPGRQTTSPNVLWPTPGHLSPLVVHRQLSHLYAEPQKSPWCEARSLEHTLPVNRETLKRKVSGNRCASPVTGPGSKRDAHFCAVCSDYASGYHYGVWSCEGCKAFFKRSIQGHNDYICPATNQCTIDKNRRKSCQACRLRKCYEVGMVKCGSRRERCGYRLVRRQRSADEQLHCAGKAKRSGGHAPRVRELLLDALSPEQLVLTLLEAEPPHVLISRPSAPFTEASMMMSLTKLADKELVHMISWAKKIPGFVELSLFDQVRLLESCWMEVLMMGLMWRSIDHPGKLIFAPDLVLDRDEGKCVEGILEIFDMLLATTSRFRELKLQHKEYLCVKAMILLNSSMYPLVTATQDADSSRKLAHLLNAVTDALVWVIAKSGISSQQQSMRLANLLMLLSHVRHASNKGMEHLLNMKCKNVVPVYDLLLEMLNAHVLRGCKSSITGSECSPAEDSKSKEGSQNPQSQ
Thyrotropin receptor (Homo sapiens), sequence (P16473 whole entry, looked up): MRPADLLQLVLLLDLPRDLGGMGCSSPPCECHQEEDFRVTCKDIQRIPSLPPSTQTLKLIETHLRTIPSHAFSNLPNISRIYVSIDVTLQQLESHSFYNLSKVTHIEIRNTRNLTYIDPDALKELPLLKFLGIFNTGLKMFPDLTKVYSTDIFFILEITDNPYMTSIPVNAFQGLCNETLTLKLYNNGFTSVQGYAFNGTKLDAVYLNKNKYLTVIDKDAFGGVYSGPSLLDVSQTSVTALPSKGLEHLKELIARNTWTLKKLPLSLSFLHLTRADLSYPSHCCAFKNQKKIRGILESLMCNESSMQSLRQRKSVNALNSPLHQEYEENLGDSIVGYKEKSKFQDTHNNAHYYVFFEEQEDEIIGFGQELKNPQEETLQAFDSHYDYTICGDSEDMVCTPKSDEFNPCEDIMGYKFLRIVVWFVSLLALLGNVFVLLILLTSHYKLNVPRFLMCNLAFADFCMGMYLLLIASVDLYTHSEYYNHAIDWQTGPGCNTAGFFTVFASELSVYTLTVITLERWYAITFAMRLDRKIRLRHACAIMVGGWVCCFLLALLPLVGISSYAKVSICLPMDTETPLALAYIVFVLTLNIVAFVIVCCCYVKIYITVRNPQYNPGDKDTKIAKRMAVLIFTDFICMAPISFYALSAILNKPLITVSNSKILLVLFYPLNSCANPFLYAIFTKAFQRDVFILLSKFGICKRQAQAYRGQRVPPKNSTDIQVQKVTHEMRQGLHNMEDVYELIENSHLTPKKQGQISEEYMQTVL
Estrogen receptor (Homo sapiens), sequence (P03372 whole entry, looked up): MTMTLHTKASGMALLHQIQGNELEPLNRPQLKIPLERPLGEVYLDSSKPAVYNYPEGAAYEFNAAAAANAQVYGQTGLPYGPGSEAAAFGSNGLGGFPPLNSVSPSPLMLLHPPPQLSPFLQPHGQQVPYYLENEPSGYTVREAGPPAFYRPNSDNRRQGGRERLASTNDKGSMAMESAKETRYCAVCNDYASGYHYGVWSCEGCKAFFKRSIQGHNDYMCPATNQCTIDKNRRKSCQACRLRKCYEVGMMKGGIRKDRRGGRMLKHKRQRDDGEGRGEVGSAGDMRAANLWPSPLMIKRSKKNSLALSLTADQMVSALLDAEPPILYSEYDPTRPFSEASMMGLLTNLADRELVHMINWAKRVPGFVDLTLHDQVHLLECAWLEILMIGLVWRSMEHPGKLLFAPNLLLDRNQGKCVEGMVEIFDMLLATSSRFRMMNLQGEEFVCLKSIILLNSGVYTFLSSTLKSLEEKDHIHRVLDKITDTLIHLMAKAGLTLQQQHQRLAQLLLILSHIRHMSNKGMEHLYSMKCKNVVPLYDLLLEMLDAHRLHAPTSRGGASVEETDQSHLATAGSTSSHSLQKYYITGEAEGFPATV
Androgen receptor (Homo sapiens), sequence (P10275 whole entry, looked up): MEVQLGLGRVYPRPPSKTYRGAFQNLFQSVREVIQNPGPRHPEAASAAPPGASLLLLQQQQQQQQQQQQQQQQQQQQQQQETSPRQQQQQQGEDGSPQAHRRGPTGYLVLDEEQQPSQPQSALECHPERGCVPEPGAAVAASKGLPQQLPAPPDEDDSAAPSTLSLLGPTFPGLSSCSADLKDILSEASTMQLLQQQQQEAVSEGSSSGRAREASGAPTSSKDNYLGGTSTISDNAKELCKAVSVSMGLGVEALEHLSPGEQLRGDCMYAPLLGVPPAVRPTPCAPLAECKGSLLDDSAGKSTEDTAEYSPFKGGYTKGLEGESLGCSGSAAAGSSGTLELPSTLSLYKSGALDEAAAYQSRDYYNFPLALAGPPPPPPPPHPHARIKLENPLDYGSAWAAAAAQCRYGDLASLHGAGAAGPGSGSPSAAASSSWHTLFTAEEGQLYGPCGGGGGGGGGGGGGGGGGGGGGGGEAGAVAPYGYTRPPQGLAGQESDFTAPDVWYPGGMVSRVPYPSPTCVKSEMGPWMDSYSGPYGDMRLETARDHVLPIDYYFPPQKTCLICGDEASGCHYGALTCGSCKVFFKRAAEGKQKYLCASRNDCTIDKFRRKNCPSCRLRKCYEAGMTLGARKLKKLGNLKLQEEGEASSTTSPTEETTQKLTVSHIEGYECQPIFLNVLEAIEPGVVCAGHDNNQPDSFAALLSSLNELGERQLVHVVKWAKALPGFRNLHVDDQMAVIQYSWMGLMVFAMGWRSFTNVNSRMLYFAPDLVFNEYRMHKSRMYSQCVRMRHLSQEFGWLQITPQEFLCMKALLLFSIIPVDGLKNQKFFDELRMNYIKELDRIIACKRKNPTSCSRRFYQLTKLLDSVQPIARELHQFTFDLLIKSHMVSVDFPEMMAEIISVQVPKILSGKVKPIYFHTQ

## O=C(O)c1c2ccccc2cc2ccccc12
[1]
  Potency: inactive
[2]
  Potency: inactive
[3]
  Potency: inactive
[4]
  outcome: inactive
[5]
  Potency: inactive
[6]
  Potency: inactive

## CCCCCC1CCC(=O)O1 (configuration not stated)
[1]
  Potency: inactive
[7]
  Potency: inactive
[2]
  Potency: inactive
[8]
  Potency: inactive
[4]
  outcome: inactive
[5]
  Potency: inactive
[6]
  Potency: inactive

## O=c1c2ccccc2oc2ccccc12
[1]
  Potency: inactive
[7]
  Potency: inactive
[2]
  Potency: inactive
[4]
  outcome: inactive
[5]
  Potency: inactive
[6]
  Potency: inactive

## COc1ccnc2c1CCCCC2S(=O)c1nc2ccccc2[nH]1 (configuration not stated)
[1]
  Potency: inactive
[7]
  Potency: inactive
[4]
  outcome: inactive
[5]
  Potency: inactive
[6]
  Potency: inactive

## Clc1cccc(C(c2ccc3nc[nH]c3c2)n2ccnc2)c1 (configuration not stated)
[1]
  Potency: inactive
[9]
  Potency: inactive
[3]
  Potency: inactive
[6]
  Potency: inactive

## CCC[Si](OC)(OC)OC
[1]
  Potency: inactive
[2]
  Potency: inactive
[9]
  Potency: inactive
[3]
  Potency: inactive
[8]
  Potency: inactive
[4]
  outcome: inactive
[5]
  Potency: inactive
[6]
  Potency: inactive

## CCOc1ccccc1O
[1]
  Potency: inactive
[7]
  Potency: inactive
[2]
  Potency: inactive
[4]
  outcome: inactive
[5]
  Potency: inactive
[6]
  Potency: inactive

## O=C1c2ccccc2C(=O)C1c1ccc2cc(S(=O)(=O)O)cc(S(=O)(=O)O)c2n1
[1]
  Potency: inactive
[3]
  Potency: inactive
[8]
  Potency: inactive
[4]
  outcome: inactive
[5]
  Potency: inactive
[6]
  Potency: 26.3 µM (active)

## O=c1[nH]nc(-c2ccc([N+](=O)[O-])o2)o1
[1]
  Potency: inactive
[2]
  Potency: inactive
[3]
  Potency: inactive
[8]
  Potency: inactive
[4]
  outcome: inactive
[5]
  Potency: inactive
[6]
  Potency: 54.5 µM (active)

## CC(C)=CCCC(C)C=O (configuration not stated)
[1]
  Potency: inactive
[8]
  Potency: inactive
[4]
  outcome: inactive
[5]
  Potency: inactive
[6]
  Potency: inactive

## CCCc1nc(C)c2c(=O)[nH]c(-c3cc(S(=O)(=O)N4CCN(CC)CC4)ccc3OCC)nn12
[1]
  Potency: inactive
[2]
  Potency: inactive
[9]
  Potency: inactive
[3]
  Potency: inactive
[6]
  Potency: inactive

## CCC(=O)O[C@@H]1C[C@H]2CC[C@]1(C)C2(C)C
[1]
  Potency: inactive
[7]
  Potency: inactive
[2]
  Potency: inactive
[3]
  Potency: inactive
[6]
  Potency: inactive

## COC=O
[1]
  activity, negative = inhibition: 1.13% [at 8.39 µM]
[8]
  activation: 1.27% [at 8.39 µM]
[4]
  cAMP activity change: -7.06% [at 8.39 µM]
[5]
  activity change, negative = inhibition: 4.44% [at 8.39 µM]
[6]
  activity change, negative = cytotoxicity: -3.92% [at 8.39 µM]

## CC(=O)Oc1cccc2c1C(=O)c1c(OC(C)=O)cc(C(=O)O)cc1C2=O
[7]
  Potency: 26.6 µM (active)
[2]
  Potency: inactive
[9]
  Potency: inactive
[3]
  Potency: inactive
[4]
  outcome: inactive
[5]
  Potency: inactive
[6]
  Potency: 29.8 µM (active)

## COc1cccc([C@H](O)C2CCN(CCc3ccc(F)cc3)CC2)c1OC
[1]
  Potency: inactive
[3]
  Potency: inactive
[8]
  Potency: inactive
[4]
  outcome: inactive
[5]
  Potency: inactive
[6]
  Potency: inactive

## CC1(C)[C@@H]2CC[C@]3(C2)[C@@H]1C(=O)CCC3(C)C
[1]
  Potency: inactive
[9]
  Potency: inactive
[3]
  Potency: inactive
[8]
  Potency: inactive
[4]
  outcome: inactive
[5]
  Potency: inactive
[6]
  Potency: inactive

## c1ccc(CCNc2nc(-c3ccccc3)cs2)cc1
[1]
  Potency: inactive
[7]
  Potency: inactive
[3]
  Potency: inactive
[8]
  Potency: 0.944 µM (active)
[4]
  outcome: inactive
[5]
  Potency: inactive
[6]
  Potency: inactive

## O=C(O)c1ccc2cc(O)ccc2c1
[1]
  Potency: inactive
[2]
  Potency: inactive
[3]
  Potency: inactive
[8]
  Potency: inactive
[6]
  Potency: inactive

## CC1(C)C(=O)NC(=O)N1CO
[1]
  Potency: inactive
[7]
  Potency: inactive
[3]
  Potency: inactive
[8]
  Potency: inactive
[4]
  outcome: inactive
[5]
  Potency: inactive
[6]
  Potency: inactive

## Cc1c(N=C=O)cccc1N=C=O
[1]
  Potency: inactive
[2]
  Potency: inactive
[9]
  Potency: inactive
[3]
  Potency: inactive
[4]
  outcome: inactive
[5]
  Potency: inactive
[6]
  Potency: inactive

## O=C(NC1CCN(CCc2c[nH]c3ccccc23)CC1)c1ccccc1
[1]
  Potency: inactive
[4]
  outcome: inactive
[5]
  Potency: inactive

## CCCC(=O)OCCC(C)C
[7]
  Potency: inactive
[2]
  Potency: inactive
[9]
  Potency: inactive
[3]
  Potency: inactive
[4]
  outcome: inactive
[5]
  Potency: inactive
[6]
  Potency: inactive

## COc1ccc(/C(C)=C/C(=O)O)c(OC)c1
[1]
  Potency: inactive
[7]
  Potency: inactive
[2]
  Potency: inactive
[8]
  Potency: inactive
[4]
  outcome: inactive
[5]
  Potency: inactive
[6]
  Potency: inactive

## O=C1CCCN1CCO
[1]
  Potency: inactive
[7]
  Potency: inactive
[2]
  Potency: 43.3 µM (active)
[8]
  Potency: inactive
[4]
  outcome: inactive
[5]
  Potency: inactive
[6]
  Potency: inactive

## CC/C=C/CCO
[1]
  Potency: inactive
[7]
  Potency: inactive
[2]
  Potency: inactive
[3]
  Potency: inactive
[6]
  Potency: inactive

## CC/C=C\CCO
[1]
  Potency: inactive
[7]
  Potency: inactive
[2]
  Potency: inactive
[3]
  Potency: inactive
[6]
  Potency: inactive

## O=C(C1CCCCC1)N1CC(=O)N2CCCc3ccccc3C2C1 (configuration not stated)
[7]
  Potency: inactive
[2]
  Potency: inactive
[9]
  Potency: inactive
[3]
  Potency: inactive
[8]
  Potency: inactive
[4]
  outcome: inactive
[6]
  Potency: inactive
